Source: PubChem BioAssay
Active and inactive are the calls of the source. Unless noted, the rule behind the calls is not given here.

Experiments:
[1] = resazurin metabolic signal in HepG2 cells – cell-based, resazurin fluorescence, 24 h, PK04 Diversity Set, profiling panel (AID 1172); conditions: HepG2 viability, higher = more signal
[2] = budding yeast growth changes without added modifier – OD600, strain BY4716, 24 h, basal condition, primary screen (AID 1173); conditions: S. cerevisiae BY4716 growth, OD600, 24 h; higher = more signal, called active from +8 up or from −8 down
[3] = viability profiling in MM1S myeloma cells – cell-based, resazurin fluorescence, basal, 24 h, PK04 Diversity Set, profiling panel (AID 1174); conditions: higher = more signal, called active from +8 up or from −8 down;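 note: MM1S multiple myeloma cell line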
[4] = target: Dihydroorotate dehydrogenase (quinone), mitochondrial (Plasmodium falciparum (isolate 3D7)) (UniProt Q08210); test: inhibition of P. falciparum DHODH – biochemical, C-terminal His tag, absorbance 600 nm, primary screen (AID 1175); conditions: PfDHODH enzyme, DCIP absorbance 600 nm; higher = more signal, called active from +8 up or from −8 down;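 note: recombinant parasite enzyme with a five histidine tag at its C terminus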
Dihydroorotate dehydrogenase (quinone), mitochondrial (Plasmodium falciparum (isolate 3D7)), sequence (Q08210 whole entry, looked up): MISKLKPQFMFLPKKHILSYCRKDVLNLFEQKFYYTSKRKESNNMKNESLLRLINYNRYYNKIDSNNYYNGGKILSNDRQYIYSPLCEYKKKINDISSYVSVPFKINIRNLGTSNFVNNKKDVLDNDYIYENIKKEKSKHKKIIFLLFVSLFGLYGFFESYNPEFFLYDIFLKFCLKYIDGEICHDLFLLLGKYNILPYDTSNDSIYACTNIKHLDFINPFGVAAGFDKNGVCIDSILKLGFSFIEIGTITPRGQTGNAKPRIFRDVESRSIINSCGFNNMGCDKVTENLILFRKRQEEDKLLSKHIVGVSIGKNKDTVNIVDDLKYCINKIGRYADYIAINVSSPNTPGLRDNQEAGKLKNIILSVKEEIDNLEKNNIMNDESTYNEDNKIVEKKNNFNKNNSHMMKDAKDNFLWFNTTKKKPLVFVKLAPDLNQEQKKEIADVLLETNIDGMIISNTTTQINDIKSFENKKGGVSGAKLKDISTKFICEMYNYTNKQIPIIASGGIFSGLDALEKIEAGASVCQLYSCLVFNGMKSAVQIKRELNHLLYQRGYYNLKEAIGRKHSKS

[5] = inhibition of PAO1 biofilm formation – strain PAO1, LB-PBS medium, absorbance 600 nm, primary screen (AID 1176); conditions: P. aeruginosa PAO1 growth/biofilm, A600, 12 h; higher = more signal
[6] = growth modulation of vineyard yeast isolate – strain RM11-1a, OD600, basal, 24 h, primary screen (AID 1177);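 note: cultures grown under basal conditions with no added stressor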; conditions: S. cerevisiae RM11-1a growth, OD600, 24 h; higher = more signal, called active from +8 up or from −8 down
[7] = growth of efflux-deficient E. coli DRC39 – strain DRC39, OD650, 24 h, E. coli filamentation inducers, primary screen (AID 1178);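 note: growth measured as culture turbidity by optical density at 650 nm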; conditions: E. coli DRC39 acrAB, higher = more signal, called active from +8 up or from −8 down
[8] = growth of efflux-deficient E. coli DRC39 – strain DRC39, OD650, 48 h, E. coli filamentation inducers, primary screen (AID 1179);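 note: screen aims at cell division blockers that make cells filament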; conditions: E. coli DRC39 delta-acrAB growth, higher = more signal, called active from +8 up or from −8 down
[9] = viability profiling in RPMI8226 myeloma cells – cell-based, resazurin fluorescence, basal, 24 h, PK04 Diversity Set, profiling panel (AID 1180); conditions: higher = more signal;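 note: RPMI8826 multiple myeloma cell line at 5000 cells per well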
[10] = target: E3 ubiquitin-protein ligase XIAP (Homo sapiens) (UniProt P98170); test: small molecules binding XIAP protein – biophysical, small-molecule microarray, fluorescence 635 nm, primary screen (AID 1181); conditions: higher = more signal;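 note: score merges 667 nm emission and signal to noise over triplicate slides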
E3 ubiquitin-protein ligase XIAP (Homo sapiens), sequence (P98170 whole entry, looked up, the tested form may be a part): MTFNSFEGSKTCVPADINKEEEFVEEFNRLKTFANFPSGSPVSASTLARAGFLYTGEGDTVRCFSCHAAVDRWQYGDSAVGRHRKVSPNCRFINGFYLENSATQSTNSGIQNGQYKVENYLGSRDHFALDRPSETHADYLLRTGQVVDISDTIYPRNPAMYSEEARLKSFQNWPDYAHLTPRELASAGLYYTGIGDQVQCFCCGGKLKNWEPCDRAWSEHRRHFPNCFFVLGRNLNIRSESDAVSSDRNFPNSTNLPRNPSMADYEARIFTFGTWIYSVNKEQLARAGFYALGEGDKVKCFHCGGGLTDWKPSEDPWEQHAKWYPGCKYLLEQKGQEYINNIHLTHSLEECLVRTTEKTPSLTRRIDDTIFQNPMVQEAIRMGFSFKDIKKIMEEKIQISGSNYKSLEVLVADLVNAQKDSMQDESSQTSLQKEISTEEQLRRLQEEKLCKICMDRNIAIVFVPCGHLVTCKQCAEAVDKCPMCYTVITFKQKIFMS

[11] = system: XIP peptide (Xip251-270) binding; test: XIP fragment 251-270 binding compounds – biochemical, small-molecule microarray, fluorescence 635/667 nm, 0.1 µg/mL protein, primary screen (AID 1182); conditions: fluorescent protein binding, 635 nm, higher = more signal, called active from +8 up or from −8 down
XIP peptide (Xip251-270) = test: compounds binding XIP fragment 251-270 – biochemical, small-molecule microarray, fluorescence 635/667 nm, 0.5 µg/mL protein, primary screen (AID 1183); conditions: fluorescence 635 nm, higher = more signal
[12] = blood-stage malaria parasite viability loss – strain 3D7, DAPI fluorescence, 100 nL, primary screen (AID 1184);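 note: parasites grown inside human red blood cells in medium with human serum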; conditions: P. falciparum 3D7 growth, 3 d, higher = more signal
[13] = target: Homeobox protein Hox-A13 (Mus musculus) (UniProt Q62424); test: disruptors of Hoxa13 oligonucleotide interaction – biochemical, fluorescence polarization, labeled oligonucleotide, primary screen (AID 1185); conditions: Hoxa13:DNA binding, 15 min, higher = more signal, called active from +8 up or from −8 down
Homeobox protein Hox-A13 (Mus musculus), sequence (Q62424 whole entry, looked up): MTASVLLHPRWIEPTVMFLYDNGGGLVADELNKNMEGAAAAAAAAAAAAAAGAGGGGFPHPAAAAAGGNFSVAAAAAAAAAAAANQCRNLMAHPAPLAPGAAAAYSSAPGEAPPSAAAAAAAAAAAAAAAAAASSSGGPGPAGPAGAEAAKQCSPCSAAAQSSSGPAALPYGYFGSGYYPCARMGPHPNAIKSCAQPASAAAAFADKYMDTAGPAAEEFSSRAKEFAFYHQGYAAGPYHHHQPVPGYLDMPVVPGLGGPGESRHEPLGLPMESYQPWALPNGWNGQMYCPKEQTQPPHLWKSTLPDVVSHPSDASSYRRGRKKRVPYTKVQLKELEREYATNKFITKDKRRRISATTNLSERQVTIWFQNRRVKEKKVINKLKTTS

[14] = blockers of DNA damage checkpoint Chk1 activation – imaging, HeLa, hydroxyurea, phospho-Chk1 antibody, percent positive cells, primary screen (AID 1186); conditions: hydroxyurea-induced phospho-Chk1 immunofluorescence imaging, higher = more signal
[15] = blockers of DNA damage checkpoint Chk1 activation – imaging, HeLa, hydroxyurea, phospho-Chk1 nuclear intensity, primary screen (AID 1187); conditions: hydroxyurea-induced phospho-Chk1 immunofluorescence imaging, higher = more signal

Row | SMILES | z-score [1] | z-score [2] | z-score [3] | composite z-score [4] | z-score [5] | z-score [6] | z-score [7] | z-score [8] | z-score [9] | composite z-score [10] | composite z-score [11] | composite z-score (XIP peptide (Xip251-270)) | z-score [12] | z-score [13] | z-score [14] | z-score [15]
1 | Cc1ccccc1C(O)C1C=CC2C(=O)N(C)C(=O)C2N1N(c1ccccc1)c1ccccc1 (centres undefined) | -0.417 | 0.0882 (inactive) | -0.166 (inactive) | 0.0842 (inactive) | 0.53 (inactive) | 0.591 (inactive) | -0.209 (inactive) | -0.334 (inactive) | -0.0373 | 0.396 | -0.0728 (inactive) | 0.649 | 0.548 | -1.17 (inactive) | -0.274 (inactive) | -0.168 (inactive)
2 | COc1ccc(NC(=O)O[C@H]2[C@H](OC(=O)Nc3ccccc3)[C@@H](OC(=O)Nc3ccccc3)[C@@H](OC)O[C@@H]2CO)cc1 | -1.58 | 0.559 (inactive) | -2.86 (inactive) | 1.1 (inactive) | 0.304 (inactive) | 2.89 (inactive) | 0.717 (inactive) | -0.141 (inactive) | -1.61 | 0.131 | 0.551 (inactive) | 0.925 | -2.47 | -6.22 (inactive) | -0.454 (inactive) | -0.429 (inactive)
3 | COC(=O)[C@@]1(Cc2ccc(F)cc2)[C@H]2c3cc(C(=O)N4CCCC4)n(CCc4ccc(O)c(O)c4)c3C[C@H]2CN1C(=O)c1ccccc1 | -1.48 | 1.78 (inactive) | -1.07 (inactive) | -0.0926 (inactive) | 1.78 (inactive) | 1.78 (inactive) | -0.265 (inactive) | -0.177 (inactive) | -0.795 | 0.32 | 1.19 (inactive) | -0.892 | -1.47 | -4.67 (inactive) | 0.333 (inactive) | 0.303 (inactive)
4 | O=C1O[C@@H](c2ccccc2)[C@@H](c2ccccc2)N2[C@@H](c3ccc(O)cc3)[C@]3(C(=O)Nc4ccc(C#CC5(O)CCCCCC5)cc43)[C@@H](C(=O)NC[C@H](O)c3ccccc3)[C@H]12 | 0.677 | -0.263 (inactive) | -0.418 (inactive) | 0.409 (inactive) | 0.348 (inactive) | 0.417 (inactive) | -0.839 (inactive) | -0.938 (inactive) | -0.809 | -0.312 | 0.0382 (inactive) | 0.691 | -0.627 | -3.55 (inactive) | 0.206 (inactive) | 0.345 (inactive)
5 | NC(=O)N1C(=O)C2C(C1=O)C1C=C(CCCO)C2C(c2cccs2)N1Cc1cccc(OC(F)(F)F)c1 (centres undefined) | 0.0214 | -3.57 (inactive) | -0.637 (inactive) | -0.376 (inactive) | -0.223 (inactive) | 0.199 (inactive) | -0.205 (inactive) | -0.692 (inactive) | -0.18 | 0.195 | 1.07 (inactive) | 0.577 | 0.379 | -6.01 (inactive) | -0.356 (inactive) | -0.334 (inactive)
6 | COCCOC(=O)N1C(=O)[C@@]2(c3cc(C#CC4=CCCCC4)ccc31)[C@H](c1ccccc1OCCO)N1[C@H](c3ccccc3)[C@H](c3ccccc3)OC(=O)[C@H]1[C@@H]2C(=O)Nc1nc2ccccc2s1 | 0.322 | 0.357 (inactive) | -0.774 (inactive) | -0.291 (inactive) | 1.63 (inactive) | 1.12 (inactive) | -0.736 (inactive) | -0.3 (inactive) | -0.765 | 0.0304 | 0.469 (inactive) | 0.484 | -1.8 | 3.53 (inactive) | 0.325 (inactive) | 0.587 (inactive)
7 | COc1ccccc1CN1C(=O)c2ccccc2[C@](Cc2ccccc2I)(C(=O)NCC(F)(F)F)[C@@H]1c1ccc(CO)cc1 | -0.569 | -1.28 (inactive) | -0.142 (inactive) | -0.673 (inactive) | 0.457 (inactive) | 0.648 (inactive) | -0.496 (inactive) | -0.613 (inactive) | 0.17 | 0.0264 | 0.931 (inactive) | 0.909 | -1.49 | -4.98 (inactive) | -0.0993 (inactive) | -0.0597 (inactive)
8 | COCCOC(=O)N1C(=O)[C@@]2(c3cc(C#CC4=CCCCC4)ccc31)[C@H](c1ccccc1OCCO)N1[C@H](c3ccccc3)[C@H](c3ccccc3)OC(=O)[C@H]1[C@@H]2C(=O)N1CCCCCCC1 | 0.133 | 1.86 (inactive) | -4.58 (inactive) | 0.668 (inactive) | 0.365 (inactive) | 2.01 (inactive) | 0.105 (inactive) | -1.32 (inactive) | -3.11 | -0.0663 | 0.549 (inactive) | 0.688 | -2.05 | 4.13 (inactive) | 0.234 (inactive) | 0.347 (inactive)
9 | COCCCNC(=O)[C@@]1(Sc2ccc(C)cc2)CC(=O)N(C2CCCCC2)[C@@H]1c1ccc(CO)cc1 | -0.0171 | -0.0904 (inactive) | 0.0246 (inactive) | -0.0365 (inactive) | -0.438 (inactive) | 0.0315 (inactive) | 0.235 (inactive) | -0.195 (inactive) | -0.577 | -0.191 | -0.0795 (inactive) | 0.421 | -0.715 | -3.21 (inactive) | 0.317 (inactive) | 0.592 (inactive)
